High-throughput results from PubChem BioAssay.
Gal4-VP16 FLuc: counter-screen for ROR gamma inhibitors: Gal4-VP16 reporter; 310,000 compounds, 3.5% hits; Drosophila S2 Gal4-VP16 UAS-luciferase, luminescence, 20 h; AID 2546; Potency, µM (highest dose often 53.6 µM), inactives show at the top dose activity, negative = inhibition, most hits filed as inhibitors;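 also: Gal4-VP16 expression switched on by copper sulfate through the metallothionein promoter; nearly all actives have a fitted effect of over 50% in size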
DT40 TDP1 CPT: growth inhibition of DT40 Tdp1-/-;hTDP1 cells with camptothecin (screen for TDP1 inhibitors) | chicken DT40 Tdp1-/-;hTDP1 cells + 20 nM CPT, ATP luminescence, 48 h | Potency, µM (highest dose often 46.2 µM), inactives show top-dose activity change, negative = growth inhibition, hits mostly inhibitors | 420,000 compounds, 12% hits | AID 686979; also: nearly all actives have a fitted effect of over 55% in size
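Cell growth measured by CellTiter-Glo luminescence after a minimum 48 h, 37 C compound exposure with 20 nM CPT in Tdp1-knockout DT40 cells stably expressing hTDP1, seeded 400/well; qHTS titration format.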
12-LOX inh: ALOX12 (human) lipoxygenase inhibition; P18054; purified 12hLO, xylenol orange hydroperoxide absorbance; Potency, µM (doses to about 108 µM), without a hit: at the highest dose activity change, negative = inhibition, usual class: inhibitors; 580,000 compounds, 1.1% hits; AID 1671190
Target sequence (P18054 whole entry, looked up): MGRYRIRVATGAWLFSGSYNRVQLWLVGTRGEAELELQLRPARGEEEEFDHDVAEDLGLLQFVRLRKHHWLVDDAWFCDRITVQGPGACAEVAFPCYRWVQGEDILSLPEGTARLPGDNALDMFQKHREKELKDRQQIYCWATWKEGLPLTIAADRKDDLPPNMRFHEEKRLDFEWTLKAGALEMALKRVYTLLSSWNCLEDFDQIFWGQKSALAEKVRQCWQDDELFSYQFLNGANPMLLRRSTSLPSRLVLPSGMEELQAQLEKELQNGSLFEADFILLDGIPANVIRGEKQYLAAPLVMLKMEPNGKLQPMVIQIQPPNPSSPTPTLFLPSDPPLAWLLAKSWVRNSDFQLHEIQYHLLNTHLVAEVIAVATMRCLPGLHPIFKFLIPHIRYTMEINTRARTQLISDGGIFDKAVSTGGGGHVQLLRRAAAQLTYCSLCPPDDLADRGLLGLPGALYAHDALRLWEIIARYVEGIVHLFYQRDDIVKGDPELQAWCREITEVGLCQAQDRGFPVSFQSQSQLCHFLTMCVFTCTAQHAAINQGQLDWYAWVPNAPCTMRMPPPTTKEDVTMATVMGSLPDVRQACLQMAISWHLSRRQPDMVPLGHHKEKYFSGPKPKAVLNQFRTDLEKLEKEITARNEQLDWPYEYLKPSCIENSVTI
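Hydroperoxide product was detected by ferrous iron/xylenol orange as the 573 to 405 nm absorbance ratio. Arachidonic acid at 40 uM (final) was turned over for 30 min at room temperature by 150 nM human 12hLO, pH 7.0 Hepes buffer, after 15 min compound preincubation.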
DT40 TDP1 no CPT: qHTS for Inhibitors of human tyrosyl-DNA phosphodiesterase 1 (TDP1): qHTS in cells in absence of CPT; AID 686978, 2013; Potency, µM (top dose mostly 46.2 µM), without a hit: top-dose activity change, negative = growth inhibition, usual class: inhibitors; 420,000 compounds, 15% hits; DT40 Tdp1-/- hTDP1 cells, no CPT, ATP luminescence, 48 h; also: nearly all actives have a fitted effect of over 55% in size
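Chicken DT40 Tdp1-/- cells complemented with human TDP1, screened without camptothecin (DMSO vehicle only), 400 cells/well. Compounds pin-transferred, cells incubated at 37 °C for at least 48 hr. Growth read as ATP-dependent luminescence (CellTiter-Glo, 30 min at RT).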
ELG1 DNA repair: ELG1-dependent DNA repair inhibition; HEK293T ELG1-luciferase reporter, luminescence, 16 h; DNA damage induced by 5-fluorouridine; Potency, µM (titrated, usually from 46.1 µM), for the others: at the highest dose activity change, negative = inhibition, actives largely listed as inhibitors; 330,000 compounds, 2.3% hits; AID 504467; also: nearly all actives have a fitted effect of over 55% in size
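Cells (2,000 per well) received 5-fluorouridine plus test compound or DMSO and were incubated 16 hr at 37 °C, 5% CO2. Luciferase activity was read by luminescence 30 min after ONE-Glo addition; signal suppression marked inhibition of damage-induced ELG1 function.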
RORgamma inh: blocks mouse ROR gamma transcriptional activity. P51450. 310,000 compounds, 5.4% hits. AID 2551. Potency, µM (doses to about 53.6 µM), without a hit: top-dose activity change, negative = inhibition, actives largely listed as inhibitors. Drosophila S2 Gal4-RORgamma UAS-luciferase reporter, 20 h; also: nearly all actives have a fitted effect of over 60% in size
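ROR gamma transcriptional activity was tracked as Gal4-UAS luciferase output in stably transfected Drosophila Schneider cells, with compound added 1 hr before 700 uM copper sulfate induction and a 20 hr ambient-temperature incubation.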
Numbers without * were called inactive; ? = inconclusive; . = no result shown; [ ] = dose if it differs, or a comment. Shown are actives, neighbours in structure and some others; about 15% of the full set was active somewhere. Calls follow the shape of the dose curve; as a rule, active = well fitted curve in the direction sought with a large enough effect; inconclusive = small, poorly fitted or top-dose-only effect, or another doubt; inactive = no such curve, though single readings can be large; an effect the other way counts as inactive or inconclusive. % is scaled to controls: 0 for no effect and ±100 for the full control effect; potency is read from the fitted curve at half-maximal effect.

SMILES | Gal4-VP16 FLuc | DT40 TDP1 CPT | 12-LOX inh | DT40 TDP1 no CPT | ELG1 DNA repair | RORgamma inh
O=[N+]([O-])c1ccnc(N2CC3CCC(C2)N3CC(F)(F)F)c1 | . | . | -6%[6.33 µM] | . | . | .
CCCNC(=O)N1[C@H]2CC[C@@H]1C(C(=O)OC)=C(c1ccc(-c3ccccc3)c(F)c1)C2 | . | 9.2µM* | 3% | 7.3µM* | 0% | .
O=C1NC(=O)N(Cc2ccc(F)cc2)C(=O)/C1=C\C=C\c1ccco1 | ? | 7.3µM* | ? | 7.3µM* | ? | ?
CCOc1ccc(NC(=O)c2cc3c(C)nn(-c4ccccc4)c3s2)cc1 | . | 21µM* | 9% | 10µM* | . | .
O=C(Oc1ccnc2cc(Cl)ccc12)N1CCOCC1 | 7% | -22% | 1% | ? | -5% | -3%
CCCCc1cn(C[C@H]2C[C@@H]3CCN2C[C@@H]3C(=O)NCc2ccc(F)cc2)nn1 | . | . | 3%[176 µM] | . | . | .
CCCCn1c(C)c(C(=O)OCC)c2cc(OC)ccc21 | . | . | 8% | . | . | .
COC(=O)C1=C(c2cc3ccccc3s2)C[C@@H]2CC[C@H]1N2C(=O)NCc1ccc(C(F)(F)F)cc1 | . | ? | ? | 18µM* | . | .
C[S+](=O)([O-])N1C2CCC1CN(Cc1cccnc1)C2 | . | . | 5%[12.5 µM] | . | . | .
CC(C(O)c1ccccc1)N(C)CCOC(c1ccccc1)c1ccccc1 (stereo unspecified) | . | 12µM* | -13%[22.9 µM] | 15µM* | . | .
CCCN1CC2(CCN(C)CC2)CC1C(=O)N(C)Cc1ccon1 (stereo unspecified) | . | . | 3% | . | . | .
NC(=NCCc1ccc(I)cc1)SCCCc1cnc[nH]1 | -5% | 15µM* | ? | 13µM* | . | 1%
CC(C)c1ccc(NC(=O)C2CCN(S(=O)(=O)c3ccc(Br)s3)CC2)cc1 | . | ? | -18% | ? | . | .
CCCCn1nnnc1C(CCc1ccccc1)N1CCC2(CC1)C(=O)NCN2c1ccccc1 (stereo unspecified) | . | ? | -8% | ? | . | .
CN1C(=O)CN=C(c2ccccc2Cl)c2cc(Br)ccc21 | -1% | -28% | 1% | -15% | ? | -25%
CN1CCOC[C@H]2CCNC[C@H]21 | . | . | 59% | . | . | .
CCOc1cc2[nH]c(=O)n(CCCCC(=O)N3CCN(c4cccc(Cl)c4)CC3)c(=O)c2cc1OCC | . | 2.3µM* | 8% | 5.2µM* | . | .
CCOC(=O)c1ccc(NC(c2ccc(N(C)C)cc2)P(=O)(OC(C)C)OC(C)C)cc1 (stereo unspecified) | -2% | ? | -4% | 29µM* | -20% | 31%
CN(CC1COc2ccccc2O1)c1nc(-c2cccnc2)nc2ccccc12 (stereo unspecified) | 3% | 21µM* | 0% | 23µM* | 16µM* | ?
COc1ccccc1N1CCN(Cc2ccc(SC)cc2)CC1 | -1% | 16µM* | 0% | 21µM* | -22% | 4%
COCC(=O)NC[C@H]1C[C@@H]2CCN1C[C@@H]2c1cc(-c2ccc(OC)cc2)nn1C | . | . | 19%[176 µM] | . | . | .
CCCCCCn1c(=O)c(C(=O)Nc2nc(CC(=O)OCC)cs2)c(O)c2ccccc21 | -7% | 3.7µM* | 0% | 3.7µM* | 1.6µM* | -18%
O=C(c1cccs1)N1CC(CO)C2(CCNCC2)C1 (stereo unspecified) | . | . | 35% | . | . | .
O=[N+]([O-])c1ccc(C(c2ccc([N+](=O)[O-])cc2)c2ccc([N+](=O)[O-])cc2)cc1 | . | 7.3µM* | -26% | 12µM* | . | .
Cc1cc(C)cc(Oc2nc3ccccn3c(=O)c2/C=C(\C#N)c2nc3ccccc3s2)c1 | . | ? | ? | 9.2µM* | . | .
SMILES | Gal4-VP16 FLuc | DT40 TDP1 CPT | 12-LOX inh | DT40 TDP1 no CPT | ELG1 DNA repair | RORgamma inh
CCc1ccc(-c2nc(CSCC(=O)N3CCN(c4ccc(F)cc4)CC3)c(C)o2)cc1 | . | 21µM* | -17% | ? | . | .
FC(F)(F)CN1C2CCC1CN(c1cncnc1)C2 | . | . | 1%[12.5 µM] | . | . | .
CCCNC(=O)N1[C@H]2CC[C@@H]1C(C(=O)OC)=C(c1ccc(F)cc1OCc1ccccc1)C2 | . | ? | . | ? | -14% | .
c1cnc(OCCN2CC2)cn1 | . | 8.2µM* | 12% | 13µM* | . | .
Cc1cccc(Oc2nc3c(C)cccn3c(=O)c2/C=C(\C#N)c2nc3ccccc3s2)c1 | . | ? | ? | 18µM* | . | .
Cn1c(=O)c2c(-c3ccccc3)n3c(c2n(C)c1=O)C(c1ccco1)Nc1ccccc1-3 (stereo unspecified) | . | ? | -4% | ? | . | .
CCCCn1c(NS(=O)(=O)c2ccccc2)c(C(=O)OCC)c2nc3ccccc3nc21 | -9% | ? | 0% | 21µM* | -19% | 7%
CN(C[C@H](Cc1ccccc1)N(C[C@H](c1ccccc1)N(CCc1ccccc1)N=O)N=O)N=O | 3% | ? | -5% | 16µM* | -1% | 1%
CCCCn1c(C)c(C(=O)OCC)c2c(CN3CCCC3)c(O)ccc21 | 2% | 18µM* | ? | 12µM* | -27% | 13%
O=C1C=C2C(=CCOC2O)O1 (stereo unspecified) | 0.89µM* | 0.1µM* | . | 0.15µM* | . | 1.1µM*
CN1c2ccc([N+](=O)[O-])cc2CC2(C(=O)NC(=O)NC2=O)C1c1ccccc1 (stereo unspecified) | -4% | ? | ? | ? | 3% | 1%
CCCC[N+]1(C)[C@H]2CC(OC(=O)[C@H](CO)c3ccccc3)C[C@H]1[C@H]1O[C@H]12 (stereo partly specified) | . | . | -14%[57.4 µM] | . | . | .
Cc1c(C(=O)N2CCC3(CC2)OCCO3)sc2ncnc(N3CCc4ccccc4C3)c12 | -3% | 16µM* | 1% | 23µM* | 21µM* | 22%
COc1ccc(CN2Cc3cnnn3-c3ccccc3C2C#N)cc1 (stereo unspecified) | . | 1.8µM* | ? | 1.8µM* | . | .
COc1cc(CC2(CCc3ccncc3)C(=O)NC(=O)NC2=O)cc(OC)c1OC | 5% | -22% | 1% | ? | -8% | 1%
Ic1ccccc1CN[C@@H]1C2CCN(CC2)[C@@H]1C(c1ccccc1)c1ccccc1 | . | 12µM* | ? | 6.5µM* | -4% | .
Cc1nc2ccccc2c(=O)n1-c1ccncc1 | 9% | 5% | 3% | 3% | 11% | 0%
CCC(C(=O)Nc1ccccc1C(=O)OC)n1nc(C)c2c(C)n(-c3ccc(C)cc3)nc2c1=O (stereo unspecified) | . | 7.3µM* | -30% | 12µM* | . | .
